Pf Dd2 inh: P. falciparum Dd2 growth inhibitors, primary screen, SYBR Green fluorescence, single dose replicates; 72 h; stronger effect = lower value; activity change, % at 10 µM; 2.3% of 94,000 active; AID 1159554, 2015; in the data active = activity change below about -80%
C diff HTS: C. difficile growth inhibitors, primary screen, HTS. AID 1259249, 2017. 0.25% of 86,000 active. Clostridium difficile clinical isolate growth, OD600, 24 h; stronger effect = lower value. growth activity, negative = inhibition, % at 16 µg/mL (by protocol);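 active = mean growth activity at or below -80% and every replicate also at or below -80%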;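 also: 0% = DMSO wells and -100% = levofloxacin 16 µg/mL wells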
* hit, by the source's call; ? = inconclusive; · = no result given; ! = not active in a repeat. Sampled rows, rich in hits. Any-hit rate of the full collection: about 2.4%.

SMILES	Pf Dd2 inh	C diff HTS
Cc1ccc(-c2ccc3c(c2)O[C@@H](CN(C)Cc2ccncc2)[C@@H](C)CN([C@H](C)CO)S3(=O)=O)cc1	-62	1
C[C@@H]1CN([C@H](C)CO)S(=O)(=O)c2ccc(C#CC3CCCC3)cc2O[C@H]1CN(C)Cc1cccnc1	-82*	1
COc1ccc(NC(=O)N(C)C[C@@H]2OCCCC[C@H](C)Oc3ccc(NC(=O)c4ccccc4)cc3C(=O)N([C@H](C)CO)C[C@@H]2C)cc1	?	1
Cc1cc(C(=O)Nc2cccc3c2O[C@@H](CN(C)Cc2ccc(C(=O)Nc4ccccc4N)cc2)[C@@H](C)CN([C@H](C)CO)C3=O)n(C)n1	-85*	7
O=C(NCC[C@@H]1CC[C@H](NS(=O)(=O)c2cccc(Cl)c2)[C@H](CO)O1)c1cnccn1	6	-2
C[C@@H]1CN([C@@H](C)CO)C(=O)CCCn2cc(nn2)CO[C@@H]1CN(C)C(=O)Nc1ccc(C(C)(C)C)cc1	-4	-3
COc1ccc2c3c([nH]c2c1)[C@@H](CO)N(S(C)(=O)=O)CC31CCN(C(=O)Nc2ccccc2)CC1	-51	-9
C[C@@H]1CN([C@H](C)CO)C(=O)c2cc(C#Cc3ccccc3)cnc2O[C@H]1CN(C)C(=O)CCN1CCCCC1	-90*	13
CNC(=O)C[C@H]1CC[C@@H]2[C@H](COC[C@@H](O)CN2C(=O)Nc2ccc3c(c2)OCO3)O1	13	6
C[C@H]1CN([C@@H](C)CO)C(=O)c2c(c3ccccc3n2C)-c2ccccc2CO[C@@H]1CN(C)C(=O)Nc1cccc(Cl)c1Cl	-84*	14
C[C@H](CO)N1C[C@H](C)[C@H](CN(C)S(=O)(=O)c2ccc(Cl)cc2)Oc2ccc(NC(=O)CCCCCC(=O)Nc3ccccc3N)cc2C1=O	-74	-22
CO[C@@H]1CN(C)C(=O)c2ccc(NC(=O)Nc3cccc(Cl)c3)cc2OC[C@@H](C)NC[C@H]1C	-84*	·
COc1ccc2c3c([nH]c2c1)[C@@H](CO)N(C(=O)C1CCC1)CC31CCN(Cc2nccs2)CC1	-68	-2
COc1ccc(NC(=O)Nc2ccc3c(c2)C(=O)N([C@@H](C)CO)C[C@H](C)[C@H](CN(C)CC2CCCCC2)OCCCC[C@H](C)O3)cc1	-84*	-7
COc1ccc(C#Cc2ccc([C@@H]3[C@H]4CN(C(=O)Nc5cccc(F)c5)CCCCN4[C@H]3CO)cc2)cc1	-51	53
O=C(C[C@H]1C=C[C@H](NC(=O)CC2CC2)[C@@H](CO)O1)NCC(F)(F)F	-23	1
CCCc1cn(CC[C@H]2CC[C@H](NC(=O)C3CCC3)[C@@H](CO)O2)nn1	1	0
Cc1ccc(S(=O)(=O)N(C)C[C@H]2OCCCC[C@@H](C)Oc3ccc(NC(=O)C4CCCCC4)cc3C(=O)N([C@H](C)CO)C[C@@H]2C)cc1	-55	-1
O=C(C1CCC1)N1C[C@@H]2N[C@H](C1)C2c1ccc(-c2cccc(F)c2)cc1 (some centres not stated)	-65	35
C[C@@H]1CCCCO[C@H](CN(C)C(=O)C2CCCCC2)[C@H](C)CN([C@@H](C)CO)C(=O)c2cc(NC(=O)CCCN(C)C)ccc2O1	-19	-5
CN1CCCCN2[C@H](CO)[C@@H](c3ccc(C#Cc4ccccc4F)cc3)[C@H]2C1	-21	1
CO[C@@H]1CN(C)C(=O)c2cc(NS(=O)(=O)c3cccc(F)c3)ccc2OC[C@@H](C)N(Cc2cc(F)ccc2F)C[C@H]1C	-70	-4
N#Cc1ccc(-c2ccc([C@@H]3[C@H]4CN(C(=O)Cc5ccccc5)CC(=O)N4[C@H]3CO)cc2)cc1	-9	2
COc1ccc(NC(=O)Nc2ccc3c(c2)CC(=O)N([C@@H](C)CO)C[C@H](C)[C@@H](CN(C)Cc2ccc(C(=O)O)cc2)O3)cc1	0	-3
C[C@@H]1CCCCO[C@@H](CN(C)C(=O)Nc2cccc3ccccc23)[C@H](C)CN([C@@H](C)CO)C(=O)c2cc(NC(=O)Cc3ccccc3)ccc2O1	-81*	12
SMILES	Pf Dd2 inh	C diff HTS
COc1cccc(NC(=O)N2[C@H](CO)[C@@H](c3ccccc3)[C@H]2CNCC(C)C)c1	-77	-9
C[C@@H]1CCCCO[C@H](CN(C)Cc2ccc(C(F)(F)F)cc2)[C@H](C)CN([C@@H](C)CO)C(=O)c2cc(NC(=O)Cc3ccccc3)ccc2O1	-61	·
Cc1noc(C)c1NC(=O)Nc1ccc2c(c1)C(=O)N([C@H](C)CO)C[C@@H](C)[C@@H](CN(C)S(C)(=O)=O)O2	-92*	·
C[C@H]1CCCCO[C@H](CN(C)CC2CC2)[C@@H](C)CN([C@@H](C)CO)C(=O)c2cc(NC(=O)Nc3ccc(C(F)(F)F)cc3)ccc2O1	-85*	0
N#Cc1cccc(-c2ccc(C3[C@@H]4CN(C(=O)C5CCCCC5)C[C@H]3N4)cc2)c1 (some centres not stated)	-68	-14
CCNC(=O)C[C@H]1CC[C@@H]2[C@H](COC[C@@H](O)CN2C(=O)Nc2ccc(C(F)(F)F)cc2)O1	8	62
C/C=C/c1ccc([C@H]2[C@@H](CO)N(S(C)(=O)=O)[C@@H]2CN(CC)C(C)=O)cc1	-15	5
COc1ccc2c3c(n(C)c2c1)[C@@H](CO)NCC31CN(C(=O)c2cccc(F)c2)C1	-82*	0
C[C@H]1CN([C@@H](C)CO)C(=O)Cc2cc(NC(=O)Nc3ccc(F)cc3)ccc2O[C@H]1CN(C)Cc1ccc(C(=O)Nc2ccccc2N)cc1	-83*	7
C/C=C/c1ccc([C@@H]2[C@H](CO)N(CC3CC3)C23CN(C(=O)c2ccc4c(c2)OCO4)C3)cc1	-83*	23
C[C@@H]1CN([C@H](C)CO)S(=O)(=O)c2ccc(-c3ccncc3)cc2O[C@H]1CN(C)Cc1ccc(Oc2ccccc2)cc1	-87*	11
COc1ccccc1-c1ccc2c(c1)O[C@H](CN(C)Cc1ccc3c(c1)OCO3)[C@H](C)CN([C@@H](C)CO)S2(=O)=O	-43	-2
C[C@H]1CN([C@@H](C)CO)C(=O)c2cc(NS(=O)(=O)c3cccs3)ccc2O[C@H]1CN(C)Cc1ccc(C(=O)Nc2ccccc2N)cc1	-49	5
C[C@H](CO)N1C[C@H](C)[C@H](CN(C)C(=O)Nc2ccc(N3CCCCC3)cc2)OCc2cnnn2CCCC1=O	-6	-5
C[C@@H]1CN([C@H](C)CO)C(=O)c2cccc(NC(=O)c3nc4ccccc4s3)c2O[C@H]1CN(C)C(=O)Nc1ccc2c(c1)OCO2	-82*	·
CCC(=O)Nc1ccc2c(c1)C(=O)N(C)C[C@H](OC)[C@@H](C)CN(CCC(F)(F)F)[C@@H](C)CO2	12	5
COCC#Cc1ccc([C@H]2[C@@H](CO)N3C(=O)CN(C(=O)CN4CCOCC4)C[C@@H]23)cc1	21	3
COc1ccc2c3c(n(C)c2c1)[C@@H](CO)N(S(=O)(=O)c1ccc(C)cc1)CC31CCN(S(=O)(=O)c2ccc(C)cc2)CC1	-85*	2
Cc1noc(C)c1S(=O)(=O)Nc1ccc2c(c1)C(=O)N([C@H](C)CO)C[C@H](C)[C@@H](CN(C)Cc1ccc(C(=O)Nc3ccccc3N)cc1)OCCCC[C@@H](C)O2	?	0
CCCNC(=O)C[C@H]1CC[C@@H]2[C@H](COc3ccc(NC(=O)c4cccs4)cc3C(=O)N2C)O1	9	1
C[C@@H]1CCCCO[C@@H](CN(C)S(=O)(=O)c2ccc(Cl)cc2)[C@H](C)CN([C@@H](C)CO)C(=O)c2cc(N(C)C)ccc2O1	-79	-5
COc1ccccc1CNC(=O)C[C@H]1C[C@H]2c3cc(NC(=O)Cc4ccncc4)ccc3O[C@H]2[C@@H](CO)O1	-82*	7
